Among the data in PubChem BioAssay (NCATS) are outcome values, retold here.

Results filed as inconclusive are left out. Active and inactive are the calls of the source. Calls follow the shape of the dose curve; as a rule, active = well fitted inhibition curve with a large enough effect; inconclusive = small, poorly fitted or top-dose-only effect; inactive = flat fitted curve, though single readings scatter.

This assay deals with HACAT. Kind of assay: qHTS assay to identify novel small-molecules to repurpose for Merkel cell carcinoma treatment (AID 1296009). Also: nearly all actives have a fitted effect of over 60% in size. The note with it: MCC and control cell lines, CellTiter-Glo viability, 72 h; at 44.8 µM (top of the series) unless noted. In a few lines:
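72 hr, 37 degree celsius; NPC 8-pt / MIPE 11-pt dose response; compound pinned in DMSO; CellTiter-Glo, 10 min RT, luminescence; normalized to no-cell and DMSO controls.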
In general terms: Quantitative high-throughput screening tests each substance at several concentrations.
As for `C=C1C(=O)O[C@@H]2/C=C(\C)CC/C=C(/C=O)[C@H](OC)[C@@H](OC(=O)C(C)C)[C@@H]12`, the compound was called inactive.

As for `C=C(C)C1=C[C@@]2(C)C(=CC1=O)CC[C@@H](O)[C@@H]2C`, the outcome was inactive.

As to `CCOc1cccc(NC(=O)c2ccc(N3CCCC3)c(C(F)(F)F)c2)c1`, the call was inactive.

For `Cc1ccccc1CN1CCn2c1nc1c(c2=O)CN(Cc2ccccc2)CC1`, the result was inactive.

Consider `C=C1C(=O)OC2/C=C(\CO)CC/C=C(\C=O)C(O)C(OC(=O)C(C)CC)C12` (stereo unspecified), for which the outcome was inactive.

Take `COc1ccccc1OCCN1CC(COc2cccc3[nH]c4ccccc4c23)OCC1=O` (stereo unspecified): the compound was called inactive.
